Several values for one entry are separate records, joined by “and”; a condition that tells them apart may be missing. Equal entries are not always repeated. Activity calls are given as the source filed them.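 The calls were made as follows, unless noted: active = mean inhibition above 46.68%, the untreated control wells mean plus 3 SD; inactive = the rest.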

Nuclear receptor coactivator 1 (Homo sapiens), sequence (Q15788 whole entry, looked up, the tested form may be a part): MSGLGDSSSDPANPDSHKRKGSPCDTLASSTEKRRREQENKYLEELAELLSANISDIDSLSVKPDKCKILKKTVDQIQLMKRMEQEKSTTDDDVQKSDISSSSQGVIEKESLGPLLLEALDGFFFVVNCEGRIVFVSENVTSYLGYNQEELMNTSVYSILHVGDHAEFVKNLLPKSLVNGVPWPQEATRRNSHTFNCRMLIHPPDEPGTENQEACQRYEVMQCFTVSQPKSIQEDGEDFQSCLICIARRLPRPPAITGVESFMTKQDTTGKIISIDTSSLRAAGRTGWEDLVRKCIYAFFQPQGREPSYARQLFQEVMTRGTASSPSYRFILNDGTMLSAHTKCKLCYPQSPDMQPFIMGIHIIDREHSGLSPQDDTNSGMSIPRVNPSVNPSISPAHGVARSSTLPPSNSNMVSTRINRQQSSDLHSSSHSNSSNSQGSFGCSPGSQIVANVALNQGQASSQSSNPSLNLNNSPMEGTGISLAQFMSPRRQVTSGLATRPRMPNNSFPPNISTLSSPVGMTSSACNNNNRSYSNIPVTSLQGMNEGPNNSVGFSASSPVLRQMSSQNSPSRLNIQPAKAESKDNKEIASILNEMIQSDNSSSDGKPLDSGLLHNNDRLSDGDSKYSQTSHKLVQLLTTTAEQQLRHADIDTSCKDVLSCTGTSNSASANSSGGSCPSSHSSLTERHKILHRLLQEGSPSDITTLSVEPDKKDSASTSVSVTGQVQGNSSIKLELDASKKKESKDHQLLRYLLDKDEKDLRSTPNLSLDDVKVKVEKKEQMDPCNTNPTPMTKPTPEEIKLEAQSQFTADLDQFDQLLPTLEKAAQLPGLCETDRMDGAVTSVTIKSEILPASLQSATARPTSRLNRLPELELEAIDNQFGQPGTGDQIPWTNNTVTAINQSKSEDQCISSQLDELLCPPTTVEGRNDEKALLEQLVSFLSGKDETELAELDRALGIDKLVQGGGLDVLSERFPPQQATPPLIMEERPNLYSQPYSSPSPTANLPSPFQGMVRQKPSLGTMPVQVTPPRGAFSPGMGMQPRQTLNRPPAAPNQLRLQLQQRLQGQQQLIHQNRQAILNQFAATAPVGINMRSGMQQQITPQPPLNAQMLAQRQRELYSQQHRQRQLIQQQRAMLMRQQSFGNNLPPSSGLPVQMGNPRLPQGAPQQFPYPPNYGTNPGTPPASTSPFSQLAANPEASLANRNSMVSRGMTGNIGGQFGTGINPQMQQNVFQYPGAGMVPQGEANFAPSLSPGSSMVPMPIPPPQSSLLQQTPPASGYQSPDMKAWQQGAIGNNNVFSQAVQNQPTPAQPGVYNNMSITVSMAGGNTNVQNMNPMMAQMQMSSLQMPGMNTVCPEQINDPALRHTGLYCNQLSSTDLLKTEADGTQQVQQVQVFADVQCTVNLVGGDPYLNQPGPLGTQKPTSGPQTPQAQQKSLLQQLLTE

One assay has as its target Nuclear receptor coactivator 1 (Homo sapiens) (UniProt Q15788). The experiment in a line: SRC1 coactivator transcriptional activity inhibitors, confirmation, cell-based, luminescence, quadruplicate (AID 588820).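 Also: 0% = DMSO wells and 100% = gossypol 36 µM treated wells.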 To be noted: HEK293 GAL4-SRC1 luciferase reporter, at 3.6 µM, stronger effect = higher value.
As for `CN(C)S(=O)(=O)N1CCC(Oc2cccc(C(=O)NC3CCCCC3)c2)CC1`, the inhibition is -42% (inactive).

Consider `O=C1c2c(O)ccc(O)c2C(=O)c2c(NCCNCCO)ccc(NCCNCCO)c21`, for which the inhibition is -142% (inactive) and -11.9% (inactive).

For `O=C(Nc1ccc2c(c1)OCCO2)c1[nH]c(C(F)(F)F)nc1-c1ccccc1`, the inhibition was -3.74% (inactive).

For the compound `CCN1CCN(C(=S)c2ccc(-c3ccccc3)cc2)CC1`, the inhibition is 37.8% (inactive).

In the case of `O=C(Nc1ccc(OCc2ccccc2Cl)cc1)c1cccnc1`, the inhibition was -2.33% (inactive).

Regarding `COc1ccc2c(=O)cc(-c3ccncc3)oc2c1OC`, the inhibition is 43.9% (inactive).

Consider `CCN(C(=O)c1cc(S(=O)(=O)N2CCCCC2)c[nH]1)c1ccc(OC)cc1`, for which the inhibition was 28.1% (inactive).

With `CN(C)CCNC(=O)c1ccc(Cl)c2cc3ccccc3nc12`, the inhibition is 14.8% (inactive).

Regarding `CCn1ccnc1CN(C)Cc1cn[nH]c1-c1ccc(F)cc1F`, the inhibition is 30.6% (inactive).

On to `C=C1C(=O)C23CCC4C(C)(C(=O)OC)CCCC4(C)C2CCC1(O)C3` (stereo not drawn), for which the inhibition was -0.73% (inactive).

For the compound `NC(=S)NN=Cc1ccc(OC(=O)COc2cc(Cl)c(Cl)cc2Cl)cn1`, the inhibition is 23.4% (inactive).

Consider `O=S(=O)(Nc1ccc2c(c1)OCCO2)c1cccc2nsnc12`, for which the inhibition was 7.42% (inactive).

Turning to `Cc1noc(/C=C/c2ccco2)c1S(=O)(=O)N1CCC(C(=O)Nc2ccc(Cl)cn2)CC1`, the inhibition was 16.8% (inactive).

Regarding `CC(C)CCNC(=O)c1sc2ccc(S(=O)(=O)N3CCCCC3)cc2c1N`, the inhibition was 13.5% (inactive).

On to `Cn1nnnc1Sc1ncnc2scc(-c3ccc4c(c3)OCO4)c12`, for which the inhibition was 0.44% (inactive).

`COc1ccccc1NS(=O)(=O)c1cccc(NC(=O)c2cncc(Br)c2)c1`: the inhibition was 20% (inactive).

In the case of `O=[N+]([O-])c1ccc2c(c1)-c1ccccc1C2=NO`, the inhibition is 21.4% (inactive).

`CC1CCN(c2ccc(-c3cccc(NC(=O)C(F)(F)F)c3)nn2)CC1`: the inhibition is -55.7% (inactive).

On to `COc1cccc(N2CCN(c3c(C#N)c(C(F)(F)F)nn3C)CC2)c1`, for which the inhibition is 48.8% (active).

Regarding `O=C(CCl)Nc1ccc(Oc2cnc3ccccc3n2)cc1`, the inhibition was 4.66% (inactive).

In the case of `CCOC(=O)c1c(C)cc2c(CO)n[nH]c(=O)c2c1C`, the inhibition is 11.6% (inactive).

On to `CC1(C)CC(N2CCCC2)=CC(=[N+]2CCCC2)C1`, for which the inhibition was 2.13% (inactive).

For `COc1ccc(CCNc2c(C)c(C)nc3ncnn23)cc1`, the inhibition was -13.9% (inactive).

With `Cc1nc2sc(C(N)=O)c(N)c2c(C)c1CC(=O)c1ccccc1`, the inhibition is 35.5% (inactive).

Regarding `Cc1ccc(C(=O)C(C(=O)/C=C/c2ccccc2)=C2SCCCS2)cc1`, the inhibition is 44.4% (inactive).

With `Cc1ncc(CO)c(/C=N/Nc2ccc(C(F)(F)F)cn2)c1O`, the inhibition is 11.6% (inactive).

For `Cc1ccc(-c2cc(C(=O)NCCCN3CCOCC3)no2)cc1`, the inhibition is 8.12% (inactive).

Consider `O=C(Nc1ccc(N2CCN(C(=O)c3ccco3)CC2)c(Cl)c1)c1cc2ccccc2o1`, for which the inhibition was -30.1% (inactive).

As for `Cc1ccc(C(=O)c2cccc(N)c2)cc1C`, the inhibition is -41.2% (inactive).

On to `COc1ccc(S(=O)(=O)N2CCOCC2)cc1NC(=O)CCNC(=O)c1ccc(Br)cc1`, for which the inhibition was 64.3% (active).

Take `Cc1ccc(OCC(=O)NC(=S)Nc2ccccn2)c(Br)c1`: the inhibition is -49% (inactive).

As for `O=C1CCC2S/C(=C/Nc3ccc(C(F)(F)F)cc3)C(=O)N12` (stereo not drawn), the inhibition is 15.1% (inactive).

`Cc1ccc(Oc2ccc(C(=O)NCc3ccncc3)cc2)cc1`: the inhibition was 2.24% (inactive).

For the compound `c1ccc2c(-c3cccc4nccn34)cncc2c1`, the inhibition is 33.6% (inactive).

`CC(C)(C)c1cc(/C=N/O)cc(C(C)(C)C)c1O`: the inhibition was 33.6% (inactive).

For `COc1ccc(-c2noc(CCCCC(=O)N3CCN(c4cc(C)ccc4C)CC3)n2)cc1`, the inhibition was -26% (inactive).

With `Cc1cc(NC2CCCC2)n2ncc(-c3ccccc3)c2n1`, the inhibition is -78.1% (inactive).

As for `CCn1c(Oc2cccc(Br)c2)nc2c1c(=O)n(C)c(=O)n2C`, the inhibition was 15.8% (inactive).

For `Cc1sc2ncnc(N3CCC(C(=O)N(C)CC(=O)Nc4cccc(F)c4)CC3)c2c1C`, the inhibition was 33.5% (inactive).

Test system in the next assay: not listed separately
Description: VP16 transactivation inhibitors, counter-screen for SRC1 inhibitor project, cell-based, luminescence, high throughput (AID 588824; in the data active = inhibition above about 25%). The conditions noted are these: cell-based VP16 transactivation luciferase luminescence; at 3.6 µM; stronger effect = higher value.
Regarding `CN(C)S(=O)(=O)N1CCC(Oc2cccc(C(=O)NC3CCCCC3)c2)CC1`, the inhibition was 22% (inactive).

`O=C1c2c(O)ccc(O)c2C(=O)c2c(NCCNCCO)ccc(NCCNCCO)c21`: the inhibition is 20.7% (inactive) and 0.91% (inactive).

For the compound `O=C(Nc1ccc2c(c1)OCCO2)c1[nH]c(C(F)(F)F)nc1-c1ccccc1`, the inhibition is -15.6% (inactive).

In the case of `CCN1CCN(C(=S)c2ccc(-c3ccccc3)cc2)CC1`, the inhibition was 12.8% (inactive).

Consider `O=C(Nc1ccc(OCc2ccccc2Cl)cc1)c1cccnc1`, for which the inhibition is -5.23% (inactive).

As to `COc1ccc2c(=O)cc(-c3ccncc3)oc2c1OC`, the inhibition was 19.3% (inactive).

As for `CCN(C(=O)c1cc(S(=O)(=O)N2CCCCC2)c[nH]1)c1ccc(OC)cc1`, the inhibition is 22.5% (inactive).

As for `CN(C)CCNC(=O)c1ccc(Cl)c2cc3ccccc3nc12`, the inhibition is 29.6% (active).

Turning to `CCn1ccnc1CN(C)Cc1cn[nH]c1-c1ccc(F)cc1F`, the inhibition is 15.7% (inactive).

As for `C=C1C(=O)C23CCC4C(C)(C(=O)OC)CCCC4(C)C2CCC1(O)C3` (stereo not drawn), the inhibition was 53.7% (active).

Take `NC(=S)NN=Cc1ccc(OC(=O)COc2cc(Cl)c(Cl)cc2Cl)cn1`: the inhibition was 18.9% (inactive).

On to `O=S(=O)(Nc1ccc2c(c1)OCCO2)c1cccc2nsnc12`, for which the inhibition was -8.28% (inactive).

For `Cc1noc(/C=C/c2ccco2)c1S(=O)(=O)N1CCC(C(=O)Nc2ccc(Cl)cn2)CC1`, the inhibition is 24.4% (inactive).

On to `CC(C)CCNC(=O)c1sc2ccc(S(=O)(=O)N3CCCCC3)cc2c1N`, for which the inhibition is 13.8% (inactive).

For the compound `Cn1nnnc1Sc1ncnc2scc(-c3ccc4c(c3)OCO4)c12`, the inhibition is 3.16% (inactive).

`COc1ccccc1NS(=O)(=O)c1cccc(NC(=O)c2cncc(Br)c2)c1`: the inhibition is 25.1% (inactive).

As for `O=[N+]([O-])c1ccc2c(c1)-c1ccccc1C2=NO`, the inhibition is 9.81% (inactive).

For the compound `CC1CCN(c2ccc(-c3cccc(NC(=O)C(F)(F)F)c3)nn2)CC1`, the inhibition is -29.6% (inactive).

Consider `COc1cccc(N2CCN(c3c(C#N)c(C(F)(F)F)nn3C)CC2)c1`, for which the inhibition is 32.2% (active).

In the case of `O=C(CCl)Nc1ccc(Oc2cnc3ccccc3n2)cc1`, the inhibition is 2.08% (inactive).

Turning to `CCOC(=O)c1c(C)cc2c(CO)n[nH]c(=O)c2c1C`, the inhibition is 23.1% (inactive).

As for `CC1(C)CC(N2CCCC2)=CC(=[N+]2CCCC2)C1`, the inhibition was 23.9% (inactive).

For `COc1ccc(CCNc2c(C)c(C)nc3ncnn23)cc1`, the inhibition is 29.1% (active).

As to `Cc1nc2sc(C(N)=O)c(N)c2c(C)c1CC(=O)c1ccccc1`, the inhibition was 5.05% (inactive).

With `Cc1ccc(C(=O)C(C(=O)/C=C/c2ccccc2)=C2SCCCS2)cc1`, the inhibition is 34.3% (active).

Take `Cc1ncc(CO)c(/C=N/Nc2ccc(C(F)(F)F)cn2)c1O`: the inhibition is 18.7% (inactive).

Take `Cc1ccc(-c2cc(C(=O)NCCCN3CCOCC3)no2)cc1`: the inhibition is -4.18% (inactive).

For the compound `O=C(Nc1ccc(N2CCN(C(=O)c3ccco3)CC2)c(Cl)c1)c1cc2ccccc2o1`, the inhibition is 6.89% (inactive).

In the case of `Cc1ccc(C(=O)c2cccc(N)c2)cc1C`, the inhibition was 3.5% (inactive).

Turning to `COc1ccc(S(=O)(=O)N2CCOCC2)cc1NC(=O)CCNC(=O)c1ccc(Br)cc1`, the inhibition is 61.1% (active).

Take `Cc1ccc(OCC(=O)NC(=S)Nc2ccccn2)c(Br)c1`: the inhibition was -39.2% (inactive).

For the compound `O=C1CCC2S/C(=C/Nc3ccc(C(F)(F)F)cc3)C(=O)N12` (stereo not drawn), the inhibition is 6.56% (inactive).

For `Cc1ccc(Oc2ccc(C(=O)NCc3ccncc3)cc2)cc1`, the inhibition was 23.4% (inactive).

With `c1ccc2c(-c3cccc4nccn34)cncc2c1`, the inhibition was 30.7% (active).

Take `CC(C)(C)c1cc(/C=N/O)cc(C(C)(C)C)c1O`: the inhibition was 26.5% (active).

`COc1ccc(-c2noc(CCCCC(=O)N3CCN(c4cc(C)ccc4C)CC3)n2)cc1`: the inhibition was 32.4% (active).

For `Cc1cc(NC2CCCC2)n2ncc(-c3ccccc3)c2n1`, the inhibition is -34.6% (inactive).

For `CCn1c(Oc2cccc(Br)c2)nc2c1c(=O)n(C)c(=O)n2C`, the inhibition was 12.3% (inactive).

`Cc1sc2ncnc(N3CCC(C(=O)N(C)CC(=O)Nc4cccc(F)c4)CC3)c2c1C`: the inhibition was 22.7% (inactive).
